The structures appear in SMILES notation. Unmarked numbers belong to inactive results. Inconclusive results are not listed. Active and inactive are the calls of the source. Unless noted, the call rests on the fitted dose curve; in most records, active means well fitted curve in the direction sought with a large enough effect; inconclusive means small, poorly fitted or top-dose-only effect, or another doubt; inactive means no such curve, though single readings can be large; an effect the other way counts as inactive or inconclusive.

The nature of assay [1]: AP1 Signaling Pathway (AID 357; active means well fitted curve in either direction with a large enough effect, not every such curve was filed as active;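 further: ME-180 reporter cells stimulated with EGF at its EC50 level; on the % scale 0 is the no-effect control and ±100 the full control effect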). To be noted: ME-180 AP-1-bla reporter, EGF-induced, beta-lactamase ratio, 5 h; at 7.69 µM (top of the series) unless noted. The method, boiled down:
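AP-1-bla ME-180 cells, Opti-MEM + 0.5% dialyzed FBS, plated overnight 37 °C. Cpd titration + EC50 EGF, 5 h 37 °C. CCF4 2.5 h RT; ex 405, em 460/530 ratio → %activity, AC50.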

In assay [2] the target is Cytochrome P450 1A2 (Homo sapiens) (UniProt P05177). The experiment in a line: p450-cyp1a2 (AID 410; calls by dose curve; further: potency means the concentration at half of the fitted maximal effect). The method, boiled down:
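Luminescent demethylation readout: Luciferin-ME (100uM, equal to Km) turned over by 20nM CYP1A2 for 60 min at room temperature after NADPH regeneration addition, following 10 min compound preincubation. Normalization used 57 uM furafylline as full inhibition.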

Assay [3] in a line: NFAT Signaling Pathway (AID 444; active means well fitted curve in either direction with a large enough effect, not every such curve was filed as active;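 further: carbachol stimulus at about its EC50 of 1 µM final; on the % scale 0 is the no-effect control and ±100 the full control effect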). The note with it: Jurkat NFAT-bla M1, carbachol, beta-lactamase ratio, 5 h; at 7.69 µM (top of the series) unless noted. The method, boiled down:
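Jurkat cells carrying an NFAT-driven β-lactamase reporter and co-transfected muscarinic M1 receptor were treated with compound plus carbachol (1 uM final, an EC50 level) for 5 h at 37 °C. CCF4 loading followed for 1 h at RT; 460/530 nm ratio gave %activity.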

Assay [4] can be described thus: Stat Signaling Pathway (AID 446; active means well fitted curve in either direction with a large enough effect, not every such curve was filed as active;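 further: ME-180 cervical cancer cells given 40 pM IL-6 alongside compound; SIE-controlled beta-lactamase reporter measured as 460/530 nm FRET emission ratio; on the % scale 0 is the no-effect control and ±100 the full control effect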). To be noted: ME-180 SIE beta-lactamase reporter, IL-6 stimulated, 5 h; at 7.69 µM (top of the series) unless noted. The method, boiled down: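 Emission at 460 and 530 nm (excitation 405 nm) reports SIE-controlled beta-lactamase in ME-180 cells. Cells received compound with 40 pM IL-6 for 5 hrs at 37 C; data scaled between 300 pM IL-6 and 125 nM JAK-inhibitor controls.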

Assay [5] addresses Glucocorticoid receptor (Homo sapiens) (UniProt P04150). Description: GR-GFP Redistribution (AID 450;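 active means compounds whose dose series gives a full or clear partial fitted curve of increased nuclear translocation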; further: potency means the concentration at half of the fitted maximal effect). The note with it: U2OS GR-GFP nuclear translocation, laser cytometry, 2 h.
Assay [6] shares this target. The experiment in a line: GR-EFC Redistribution (AID 451; calls by dose curve; further: potency means the concentration at half of the fitted maximal effect). The note with it: CHO-K1 GR-EFC translocation, beta-gal luminescence, 2 h. An outline of the steps: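 CHO-K1 cells stably expressing nuclear-localized β-gal enzyme acceptor and GR fused C-terminally to the enzyme donor fragment; ligand-driven nuclear translocation restores β-gal by complementation. Compounds titrated up to 46 uM final, 2 h at 37 °C; luminescence read.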

The target in assay [7] is Mitogen-activated protein kinase 10 (Mus musculus) (UniProt Q61831). The experiment in a line: JNK3 AlphaScreen Assay (AID 530; active means well fitted curve in either direction with a large enough effect, not every such curve was filed as active;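 further: kinase came from lysate of stimulated human HepG2 cells; signal reports phosphorylation of biotinylated GST-cJun 1-79 at Ser73 with 10 µM ATP; on the % scale 0 is the no-effect control and ±100 the full control effect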). The method, boiled down: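 Phosphorylation of biotinylated GST-cJun(1-79) at Ser73 is measured by AlphaScreen proximity luminescence. Enzyme is JNK3 in HepG2 lysates activated with interleukin-1beta and tumor necrosis factor alpha; ATP is 10 uM final.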
(Alpha assays give light when donor and acceptor beads are brought close together.)

The target in assay [8] is Cytochrome P450 3A4 (Homo sapiens) (UniProt P08684). The experiment in a line: qHTS Assay for Inhibitors and Substrates of Cytochrome P450 3A4 (AID 884). Further: potency means the concentration at half of the fitted maximal effect; nearly all actives have a fitted effect of over 50% in size. An outline of the steps:
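Luminescent readout of luciferin produced by CYP3A4 (20 nM) dealkylation of Luciferin-PPXE, 25 uM (its KM). NADPH-driven reaction ran 60 min at RT after 10 min compound preincubation; data scaled to 57 uM ketoconazole as 100% inhibition.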
(In general: In qHTS, concentration-response curves come from the screen itself.)

For assay [9] the target is unchanged. The experiment in a line: qHTS Assay for Activators of Cytochrome P450 3A4 (AID 885). Further: nearly all actives have a fitted effect of over 65% in size. The method, boiled down:
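Activators are scored by enhanced luminescence from CYP3A4 conversion of luciferin-PPXE (25uM, equal to KM) to luciferin, after 60 min at RT with an NADPH-regenerating system.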

Assay [10] deals with Dual specificity protein kinase CLK4 (Homo sapiens) (UniProt Q9HAZ1). Description: qHTS Assay for Inhibitors of CDC-like Kinase 4 (Kinase-Glo Assay) (AID 1770). Further: on the % scale 0 is the no-effect control and ±100 the full control effect; nearly all actives have a fitted effect of over 65% in size. An outline of the steps:
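Recombinant human Clk4 (25 nM) phosphorylated RS repeat peptide (100 uM) with 1 uM ATP in Tris pH 7.5/MgCl2/EGTA/DTT/Triton buffer for 4.5 h at room temperature. Residual ATP was quantified by Kinase-Glo luciferase luminescence.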

For assay [11] the target is unchanged. The experiment in a line: qHTS Assay for Inhibitors of CDC-like Kinase 4 (ADP-Glo Assay) (AID 1771). Further: on the % scale 0 is the no-effect control and ±100 the full control effect; nearly all actives have a fitted effect of over 70% in size. The method, boiled down:
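ADP production was read by ADP-Glo luminescence after residual ATP depletion, following 1 h room-temperature reaction of 25 nM Clk4, 1 uM ATP and 100 uM RS peptide with MgCl2, EGTA, DTT and Triton X-100.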

The target is the same in assay [12]. Description: qHTS Assay for Inhibitors of CDC-like Kinase 4 (ADP-FP Assay) (AID 1795). Further: on the % scale 0 is the no-effect control and ±100 the full control effect; nearly all actives have a fitted effect of over 60% in size. An outline of the steps:
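Recombinant human Clk4 (6.25 nM) phosphorylated RS repeat peptide (100 uM) with 1 uM ATP in Tris pH 7.5/MgCl2/EGTA/DTT/Triton buffer for one hour. ADP was quantified by Transcreener competitive fluorescence polarization against an ADP calibration curve.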

Assay [13] concerns the target Ubiquitin carboxyl-terminal hydrolase 1 (Homo sapiens) (UniProt O94782). The experiment in a line: Inhibitors of USP1/UAF1: Pilot qHTS (AID 504865).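 Further: rhodamine fluorescence freed from ubiquitin-rhodamine substrate followed over time; top concentration of the series differs between compounds; on the % scale 0 is the no-effect control and ±100 the full control effect; nearly all actives have a fitted effect of over 35% in size.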 The method, boiled down: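 USP1/UAF1 complex (1nM) preincubated with compound 15 min at room temperature, then Ub-Rho substrate (150nM final) added. Fluorescence read kinetically at 480/540 nm, 6 reads every 60 seconds. Buffer: 50mM HEPES pH 7.8, 0.5mM EDTA, 0.1 mg/ml BSA, 1mM TCEP, 0.01% Tween-20.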

Assay [14] in a line: Primary qHTS for small molecule stabilizers of the endoplasmic reticulum resident proteome: Secreted ER Calcium Modulated Protein (SERCaMP) assay (AID 1508630). Further: on the % scale 0 is the no-effect control and ±100 the full control effect. An outline of the steps: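 The SH-SY5Y reporter protocol was run at 3 concentrations up to 38.3 uM (primary) or 11 concentrations (follow-up): 16 h compound, 100 nM thapsigargin for 4 h, then extracellular luciferase luminescence.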

Assay [15] has as its target Lysosomal acid glucosylceramidase (Homo sapiens) (UniProt P04062). Description: Glucocerebrosidase-p2 (AID 348; in the data active means potency below about 10 µM; further: potency means the concentration at half of the fitted maximal effect). The note with it: purified GBA, blue fluorogenic substrate, 40 min. An outline of the steps:
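Normal human glucocerebrosidase (0.2 nM) with blue fluorogenic substrate (80 uM final) in citrate/phosphate pH 5.9 with 10mM sodium taurocholate, 0.01% tween-20; 40 min RT, NaOH/glycine stop; fluorescence Ex 365/Em 440; AC50 from a titration from 0.6 nM upwards.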

Assay [16] concerns the target 3',5'-cyclic-AMP phosphodiesterase 4B (Homo sapiens) (UniProt Q07343). Description: qHTS Assay for Inhibitors of PDE-IV (AID 607; active means well fitted activation curve with a large enough effect in the main read-out, with a control signal flat, not every such curve was filed as active; further: % of control where 0% means no effect). The method, boiled down:
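The readout is membrane depolarisation from a cAMP-sensing CNG channel, detected with a potential dye at ex 535/em 590. Cells were HEK293-derived (endogenous PDE-IV) at 1000 cells/well, titrated up to 22.9 uM final.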

Assay [17] can be described thus: qHTS Assay for Identification of Small Molecule Agonists for Hypoxia Response Element Signaling Pathway (AID 914; active means well fitted activation curve with a large enough effect in the signal ratio, with a control signal flat, not every such curve was filed as active; the % refers to the signal ratio; further: potency means the concentration at half of the fitted maximal effect). The note with it: ME-180 (cervical carcinoma) HRE-bla reporter, beta-lactamase ratio, CoCl2, 17 h; activation: active compounds read high. An outline of the steps:
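Compounds in a titration series were added to ME-180 reporter cells alongside an EC50 level of CoCl2. After 17 hours, beta-lactamase activity was read as the 460nm/530nm emission ratio of CCF4, giving AC50 values.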

Cytochrome P450 3A4 (Homo sapiens), sequence (P08684 whole entry, looked up): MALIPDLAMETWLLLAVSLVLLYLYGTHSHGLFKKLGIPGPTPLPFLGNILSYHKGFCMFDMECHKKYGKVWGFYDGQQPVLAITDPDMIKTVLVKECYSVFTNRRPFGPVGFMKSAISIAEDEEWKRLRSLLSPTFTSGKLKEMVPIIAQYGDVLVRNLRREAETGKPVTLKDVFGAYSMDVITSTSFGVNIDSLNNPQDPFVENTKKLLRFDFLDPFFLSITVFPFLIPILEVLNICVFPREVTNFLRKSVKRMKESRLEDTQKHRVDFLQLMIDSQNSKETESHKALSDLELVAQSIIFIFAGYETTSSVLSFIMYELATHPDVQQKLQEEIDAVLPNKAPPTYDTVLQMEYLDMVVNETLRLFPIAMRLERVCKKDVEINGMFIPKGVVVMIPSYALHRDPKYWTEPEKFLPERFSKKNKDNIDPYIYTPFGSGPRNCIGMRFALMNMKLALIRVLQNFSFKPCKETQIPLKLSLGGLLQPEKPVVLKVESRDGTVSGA
Lysosomal acid glucosylceramidase (Homo sapiens), sequence (P04062 whole entry, looked up): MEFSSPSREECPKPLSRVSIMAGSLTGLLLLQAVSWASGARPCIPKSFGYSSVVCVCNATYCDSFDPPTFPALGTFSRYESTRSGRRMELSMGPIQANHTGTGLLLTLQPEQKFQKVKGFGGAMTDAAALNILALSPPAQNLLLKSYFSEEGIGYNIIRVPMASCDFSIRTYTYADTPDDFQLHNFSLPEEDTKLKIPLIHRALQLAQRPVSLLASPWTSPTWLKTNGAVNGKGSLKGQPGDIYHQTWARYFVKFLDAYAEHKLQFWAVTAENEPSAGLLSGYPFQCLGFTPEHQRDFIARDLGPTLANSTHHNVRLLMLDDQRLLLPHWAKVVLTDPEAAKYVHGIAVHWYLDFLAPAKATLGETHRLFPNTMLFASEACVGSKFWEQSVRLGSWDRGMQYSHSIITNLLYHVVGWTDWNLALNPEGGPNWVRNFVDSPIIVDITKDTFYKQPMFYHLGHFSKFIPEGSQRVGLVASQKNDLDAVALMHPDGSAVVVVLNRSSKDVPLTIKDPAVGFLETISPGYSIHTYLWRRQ
Glucocorticoid receptor (Homo sapiens), sequence (P04150 whole entry, looked up, the tested form may be a part): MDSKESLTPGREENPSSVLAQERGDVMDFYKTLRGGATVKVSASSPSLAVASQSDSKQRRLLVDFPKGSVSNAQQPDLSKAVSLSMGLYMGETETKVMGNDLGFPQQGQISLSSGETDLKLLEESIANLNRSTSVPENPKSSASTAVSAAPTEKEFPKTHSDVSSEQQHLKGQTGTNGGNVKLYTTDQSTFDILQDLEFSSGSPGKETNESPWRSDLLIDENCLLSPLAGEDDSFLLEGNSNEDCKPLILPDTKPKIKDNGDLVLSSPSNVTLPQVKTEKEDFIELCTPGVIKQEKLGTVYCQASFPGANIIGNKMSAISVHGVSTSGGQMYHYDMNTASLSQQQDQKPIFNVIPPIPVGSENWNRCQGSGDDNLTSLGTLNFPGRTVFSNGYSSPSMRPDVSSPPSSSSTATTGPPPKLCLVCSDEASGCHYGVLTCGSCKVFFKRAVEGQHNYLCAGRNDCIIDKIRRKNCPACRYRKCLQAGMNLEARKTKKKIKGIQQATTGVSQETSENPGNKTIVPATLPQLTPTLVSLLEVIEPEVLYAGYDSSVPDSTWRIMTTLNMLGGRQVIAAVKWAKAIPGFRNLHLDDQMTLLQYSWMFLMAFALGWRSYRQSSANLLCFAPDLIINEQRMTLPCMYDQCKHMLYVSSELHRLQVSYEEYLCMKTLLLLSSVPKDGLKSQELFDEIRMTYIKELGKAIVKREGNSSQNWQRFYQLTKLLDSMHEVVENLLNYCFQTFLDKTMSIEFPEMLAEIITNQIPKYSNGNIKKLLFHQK
Cytochrome P450 1A2 (Homo sapiens), sequence (P05177 whole entry, looked up): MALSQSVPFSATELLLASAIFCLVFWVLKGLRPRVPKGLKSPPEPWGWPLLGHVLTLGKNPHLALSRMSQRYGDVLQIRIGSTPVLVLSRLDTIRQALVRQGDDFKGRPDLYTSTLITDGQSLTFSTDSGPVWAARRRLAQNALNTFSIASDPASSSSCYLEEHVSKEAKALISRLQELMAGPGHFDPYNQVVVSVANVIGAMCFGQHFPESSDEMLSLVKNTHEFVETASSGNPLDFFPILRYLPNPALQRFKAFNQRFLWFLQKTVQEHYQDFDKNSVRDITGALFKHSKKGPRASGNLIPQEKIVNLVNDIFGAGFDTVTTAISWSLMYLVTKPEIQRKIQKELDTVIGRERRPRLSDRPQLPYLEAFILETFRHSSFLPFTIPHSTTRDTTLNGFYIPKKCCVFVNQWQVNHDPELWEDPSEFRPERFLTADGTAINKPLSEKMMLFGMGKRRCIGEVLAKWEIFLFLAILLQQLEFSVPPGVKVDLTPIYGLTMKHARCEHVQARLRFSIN
Dual specificity protein kinase CLK4 (Homo sapiens), sequence (Q9HAZ1 whole entry, looked up): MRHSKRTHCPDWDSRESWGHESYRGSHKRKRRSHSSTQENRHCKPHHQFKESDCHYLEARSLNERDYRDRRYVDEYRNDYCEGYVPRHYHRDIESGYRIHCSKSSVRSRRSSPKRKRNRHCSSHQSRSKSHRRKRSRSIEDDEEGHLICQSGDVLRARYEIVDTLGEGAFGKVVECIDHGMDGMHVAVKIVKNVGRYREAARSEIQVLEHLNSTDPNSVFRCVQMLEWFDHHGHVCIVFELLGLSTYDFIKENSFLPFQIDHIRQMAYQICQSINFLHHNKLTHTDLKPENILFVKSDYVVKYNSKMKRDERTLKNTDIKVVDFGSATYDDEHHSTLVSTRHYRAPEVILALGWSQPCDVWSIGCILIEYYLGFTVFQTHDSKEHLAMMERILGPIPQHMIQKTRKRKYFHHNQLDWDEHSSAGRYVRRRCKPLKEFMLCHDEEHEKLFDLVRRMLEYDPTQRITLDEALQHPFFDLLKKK
Ubiquitin carboxyl-terminal hydrolase 1 (Homo sapiens), sequence (O94782 whole entry, looked up): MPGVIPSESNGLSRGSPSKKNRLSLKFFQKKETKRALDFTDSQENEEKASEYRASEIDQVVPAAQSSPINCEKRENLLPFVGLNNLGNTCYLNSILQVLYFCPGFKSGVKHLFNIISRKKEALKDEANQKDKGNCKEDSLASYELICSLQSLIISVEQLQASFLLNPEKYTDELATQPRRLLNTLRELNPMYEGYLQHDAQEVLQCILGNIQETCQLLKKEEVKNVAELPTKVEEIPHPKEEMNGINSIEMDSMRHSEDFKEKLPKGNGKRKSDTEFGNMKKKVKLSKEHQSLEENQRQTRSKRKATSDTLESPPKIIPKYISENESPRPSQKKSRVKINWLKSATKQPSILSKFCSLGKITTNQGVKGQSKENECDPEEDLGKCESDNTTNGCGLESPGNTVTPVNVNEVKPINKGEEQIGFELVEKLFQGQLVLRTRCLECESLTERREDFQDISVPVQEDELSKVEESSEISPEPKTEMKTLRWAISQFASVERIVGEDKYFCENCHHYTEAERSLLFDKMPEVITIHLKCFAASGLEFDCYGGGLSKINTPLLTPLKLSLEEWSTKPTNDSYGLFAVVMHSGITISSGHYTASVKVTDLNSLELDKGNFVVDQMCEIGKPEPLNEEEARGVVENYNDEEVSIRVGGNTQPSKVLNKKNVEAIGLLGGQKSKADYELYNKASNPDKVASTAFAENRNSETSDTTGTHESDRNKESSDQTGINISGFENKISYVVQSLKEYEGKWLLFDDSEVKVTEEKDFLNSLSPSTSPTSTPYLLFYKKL
3',5'-cyclic-AMP phosphodiesterase 4B (Homo sapiens), sequence (Q07343 whole entry, looked up): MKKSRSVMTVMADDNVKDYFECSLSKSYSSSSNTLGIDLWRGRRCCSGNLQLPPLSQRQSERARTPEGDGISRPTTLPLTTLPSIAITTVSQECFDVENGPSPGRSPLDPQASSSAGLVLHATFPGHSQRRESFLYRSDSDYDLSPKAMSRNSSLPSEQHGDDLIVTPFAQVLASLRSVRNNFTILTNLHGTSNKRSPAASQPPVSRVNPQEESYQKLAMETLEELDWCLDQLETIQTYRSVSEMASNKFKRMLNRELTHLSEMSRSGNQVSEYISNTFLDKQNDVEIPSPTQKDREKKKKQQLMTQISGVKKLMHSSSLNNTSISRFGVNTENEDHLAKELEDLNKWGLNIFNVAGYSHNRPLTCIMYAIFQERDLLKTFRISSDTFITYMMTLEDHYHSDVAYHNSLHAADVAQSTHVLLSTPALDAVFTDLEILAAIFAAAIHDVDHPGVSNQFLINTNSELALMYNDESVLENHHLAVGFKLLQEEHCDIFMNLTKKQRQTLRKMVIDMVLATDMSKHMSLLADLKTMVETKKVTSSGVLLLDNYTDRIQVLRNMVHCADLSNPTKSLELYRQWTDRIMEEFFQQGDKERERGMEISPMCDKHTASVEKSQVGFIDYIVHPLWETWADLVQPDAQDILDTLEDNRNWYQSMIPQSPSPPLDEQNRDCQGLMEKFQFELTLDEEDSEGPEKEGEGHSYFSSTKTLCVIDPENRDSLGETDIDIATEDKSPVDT

With `COc1ccc(CNc2ncncc2-c2ccc(C(=O)N(C)C)cc2)c(OC)c1`, the activity change, negative = inhibition in assay [1] was -28.8%; in assay [3], 18.9%. Further, the Potency in [2] is 15.8 µM (active); in assay [5] it was > 46 µM; in [6] it was > 46 µM; in assay [8], 0.501 µM (active). Also, in [4], the activity, negative = inhibition is -21%. The Potency result in assay [7], in assay [9], in assay [10], in assay [11], in assay [12] and in assay [13] was “inactive” each time. For the same molecule, the result in assay [14] was inactive.

As to `O=c1c(-c2ccc(Cl)cc2)nc2cnc(N3CCNCC3)nc2n1CCc1ccccc1`, the Potency in [15] is > 11.4 µM; in assay [5], > 9.22 µM; in assay [6] it was > 46 µM. In addition, the Potency result in assay [16], in [9], in assay [10], in [11] and in assay [12] was “inactive” in each case. For the same molecule, in assay [14], the result was inactive.

`CCNc1ncc2nc(-c3ccc(F)cc3)c(=O)n(C)c2n1`: the results for the activity change, negative = inhibition in assay [1] and in [3] were -8.75% and -26%, respectively. Moreover, the Potency was 0.501 µM (active) in assay [2], > 9.22 µM in [5] and > 46 µM in assay [6]. Further, in assay [4], the activity, negative = inhibition is -0.235%. Moreover, the Potency entry in assay [7], in [16], in assay [10], in assay [11], in [12] and in [13] was “inactive” in each case. The outcome in [14] was inactive.

For `CN(Cc1ccco1)c1ncncc1-c1cccc(NS(C)(=O)=O)c1`, the figures for the activity change, negative = inhibition in assay [1] and in [3] were -8.59% and -4.49%, respectively. Further, the Potency in assay [2] is 15.8 µM (active); in assay [5] it was > 46 µM; in assay [6], > 46 µM; in assay [8], 0.794 µM (active). For the same molecule, the activity, negative = inhibition in assay [4] is 8.28%. The Potency result in assay [7], in assay [16], in [9], in assay [10], in assay [11] and in assay [12] was “inactive” throughout. The Potency result in assay [13] was “inactive”. The result in assay [14] was inactive.

In the case of `CCNc1ncc2nc(-c3ccc(F)cc3)c(=O)n(-c3ccccc3)c2n1`, the Potency in assay [15] was > 11.4 µM; in assay [2], 0.398 µM (active); in assay [5], > 9.22 µM; in assay [6] it was > 46 µM; in [17] it was 3.16 µM (active). Also, the Potency entry in [7], in assay [10], in assay [11], in [12] and in [13] was “inactive” each time. Besides, the result in assay [14] was inactive.

Consider `Cn1c(=O)c(CCc2ccccc2)nc2cnc(Nc3ccccc3)nc21`, for which the Potency in assay [15] is > 11.4 µM; in assay [5] it was > 9.22 µM; in [6], > 46 µM. Also, the activity change, negative = inhibition in assay [3] is 1.9%. Also, the activity, negative = inhibition in assay [4] is -11.6%. In addition, the Potency result in [7], in [9], in assay [10], in assay [11], in assay [12] and in [13] was “inactive” in each case. The result in assay [14] was inactive.

With `COc1cccc(Nc2ncc3nc(-c4cc(F)cc(F)c4)c(=O)n(C[C@H]4CCCO4)c3n2)c1`, the Potency is > 11.4 µM in [15], > 9.22 µM in [5] and > 46 µM in assay [6]. Moreover, the activity, negative = inhibition in [4] was -10.3%. The Potency entry in assay [7], in assay [16], in assay [9], in assay [10], in assay [11] and in [12] was “inactive” in each case. Besides, the Potency result in [13] was “inactive”. Besides, the outcome in assay [14] was inactive.

These data come from PubChem BioAssay (NCATS).
